Laboratory results: PubChem BioAssay (NCATS)
Several values for one entry are separate records, joined by “and”; a condition that tells them apart may be missing. Equal entries are not always repeated. Inconclusive results are not listed. Entries that show only a call come without a potency. Activity calls are given as the source filed them. Unless noted, the call rests on the fitted dose curve; in most records, active means well fitted curve in the direction sought with a large enough effect; inconclusive means small, poorly fitted or top-dose-only effect, or another doubt; inactive means no such curve, though single readings can be large; an effect the other way counts as inactive or inconclusive.

Tests used:
[1] = qHTS to identify inhibitors of the type 1 interferon - major histocompatibility complex class I in skeletal muscle: primary screen against the NCATS Mechanism Interrogation Plate v5.0 (MIPE) Libary (AID 1347411); further: nearly all actives have a fitted effect of over 65% in size; further: potency means the concentration at half of the fitted maximal effect
How it was run: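 Luminescence from CRISPR HiBit-tagged endogenous HLA-B in human myoblasts reported MHC class I level after 24 h of IFN-beta (4 ng/ml) plus compound. Compounds ran as 11-point 1:3 series, top 46 uM final.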

[2] = molecular target: Calcium and integrin-binding protein 1 (Homo sapiens) (UniProt Q99828); test: Primary qHTS for Identification of Calcium Integrin Binding Protein 1 (CIB1) Competitor (AID 1508620);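 further: GST tagged CIB1 binding a fluorescein labelled alphaIIb integrin peptide tracer; top concentration of the series differs between compounds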
How it was run: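 Fluorescence polarization competition: GST-tagged CIB1 (1 uM final) preincubated with compound 15 min at room temperature, then FITC-labelled alphaIIb peptide (100 nM final) added. After 15 min at room temperature, polarization read at Ex 480/Em 540.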

[3] = Primary qHTS for inhibitors of nuclear receptor binding SET domain protein 2 (NSD2) in an isogenic RCH-ACV NSD2 p.E1099K mutant (9B) (AID 1645876); further: nearly all actives have a fitted effect of over 70% in size; further: potency means the concentration at half of the fitted maximal effect
[4] = molecular target: Cytochrome P450 2C9 (Homo sapiens) (UniProt P11712); test: Cytochrome P450 family 2 subfamily C member 9 (CYP2C9) small molecule antagonists: luciferase biochemical (cell-free) qHTS assay (AID 1645842; active means well fitted curve in the direction sought with a large enough effect in the repeat runs; an effect the other way counts as inactive or inconclusive; further: series mostly up to about 57 µM; nearly all actives have a fitted effect of over 55% in size)
How it was run: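 P450-Glo CYP2C9 system: proluciferin substrate with enzyme in mix containing 0.4% BSA, 10 min at room temperature, then NADPH regeneration solution added and incubated 1 h at 37C. Detection reagent stopped reaction; luminescence read after 20 min as RLU.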

[5] = Primary qHTS for inhibitors of nuclear receptor binding SET domain protein 2 (NSD2) in an RCH-ACV wild type WT cells (2C) (AID 1645877); further: nearly all actives have a fitted effect of over 70% in size; further: potency means the concentration at half of the fitted maximal effect

Calcium and integrin-binding protein 1 (Homo sapiens), sequence (Q99828 whole entry, looked up): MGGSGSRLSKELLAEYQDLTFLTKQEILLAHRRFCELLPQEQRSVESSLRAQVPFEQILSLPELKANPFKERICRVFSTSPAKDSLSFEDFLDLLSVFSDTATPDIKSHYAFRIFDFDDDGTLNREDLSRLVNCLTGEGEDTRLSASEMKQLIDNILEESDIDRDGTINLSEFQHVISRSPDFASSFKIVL
Cytochrome P450 2C9 (Homo sapiens), sequence (P11712 whole entry, looked up): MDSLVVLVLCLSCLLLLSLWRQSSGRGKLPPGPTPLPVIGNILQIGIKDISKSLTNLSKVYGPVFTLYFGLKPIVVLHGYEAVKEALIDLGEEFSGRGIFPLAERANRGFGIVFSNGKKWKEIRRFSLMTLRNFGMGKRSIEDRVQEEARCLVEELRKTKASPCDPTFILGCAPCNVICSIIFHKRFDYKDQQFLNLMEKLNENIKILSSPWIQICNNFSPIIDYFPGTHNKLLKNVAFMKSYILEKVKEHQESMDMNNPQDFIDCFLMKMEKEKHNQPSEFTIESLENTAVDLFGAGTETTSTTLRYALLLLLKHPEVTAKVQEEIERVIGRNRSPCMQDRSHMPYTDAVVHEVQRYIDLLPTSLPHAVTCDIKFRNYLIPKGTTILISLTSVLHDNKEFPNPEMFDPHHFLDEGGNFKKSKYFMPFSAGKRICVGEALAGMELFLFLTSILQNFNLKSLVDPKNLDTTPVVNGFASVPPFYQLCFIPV

Compound | Potency [1] | Potency [2] | Potency [3] | Potency [4] | Potency [5]
CC[C@H](NC(=O)[C@H](CS(=O)(=O)CC1CC1)N[C@@H](c1ccc(F)cc1)C(F)(F)F)C(=O)C(=O)NC1CC1 | inactive | inactive | inactive | – | –
COC(=O)N[C@H](C(=O)N1[C@@H]2CC[C@@H](C2)[C@H]1c1nc2ccc(-c3ccc4c(c3)C(F)(F)c3cc(-c5cnc([C@@H]6CCC7(CC7)N6C(=O)[C@@H](NC(=O)OC)C(C)C)[nH]5)ccc3-4)cc2[nH]1)C(C)C | – | inactive | – | – | –
CCOc1cc(C(=O)N2CCC(N3CCN(C)CC3)CC2)ccc1Nc1ncc2c(n1)N(C1CCCC1)c1ccccc1C(=O)N2C | 23400 nM (active) | – | 1.15 µM (active) and 1.86 µM (active) | inactive | 1.29 µM (active) and 1.66 µM (active)
COc1ccc2c(OC)c3ccoc3nc2c1OC | – | inactive | – | – | –
FC(F)(F)c1ccc(Nc2nc(-c3c(C(F)(F)F)nc4ccccn34)cs2)cc1 | 4660 nM (active) | inactive | 417 nM (active) | – | 372 nM (active)
COc1ccc(Cl)c(Nc2nc3ccccc3nc2NS(=O)(=O)c2cccc(NC(=O)C(C)(C)N)c2)c1 | inactive | inactive | 3.65 µM (active) and 5.9 µM (active) | – | 4.09 µM (active) and 8.33 µM (active)
CN[C@@H]1[C@H](O[C@H]2[C@H](O[C@@H]3[C@@H](O)[C@H](O)[C@@H](N=C(N)N)[C@H](O)[C@H]3N=C(N)N)O[C@@H](C)[C@]2(O)C=O)O[C@@H](CO)[C@H](O)[C@H]1O | inactive | inactive | inactive | – | inactive
